About 1,700 (0.61%) of roughly 280,000 compounds were called active. Cut-off read from the data, not from the text of the source: active = inhibition mostly above about 24% (no sharp cut-off); inactive = mostly below about 32%. Only a selection was taken, and actives are over-represented in it overall.

The test in a line: NALP1 inflammasome inhibitors in reconstituted yeast, colorimetric, S. cerevisiae, triplicate retest (AID 2071). Conditions: S. cerevisiae NALP1/ASC/caspase-1 growth, X-gal OD620, 72 h, stronger effect = higher value.

For orientation: inhibition means the relative decrease from the control value, in per cent. Turning to `COc1ccc(S(=O)(=O)Nc2ccc3c(c2)OCO3)cc1Cl`, the inhibition (at 10 µM unless noted) was 27.9% (active).
Consider `COc1ccc(S(=O)(=O)Nc2ccc(S(=O)(=O)N3CCCCC3)cc2)cc1OC`, for which, for the setting “at 10 µM unless noted”, the inhibition is 22.8% (inactive).
As to `CNS(=O)(=O)c1ccc(NC(=O)Nc2ccc3c(c2)OCO3)cc1`, the inhibition (at 10 µM unless noted) was -4.3% (inactive).
With `Cc1cc(N=Nc2ccc3ccccc3c2)ccc1O`, the inhibition (at 10 µM unless noted) was 1.2% (inactive).
In the case of `CC[C@]1(c2ccccc2OC)C(=O)N(C(=O)OC)N1C(=O)OC`, under “at 10 µM unless noted”, the inhibition was 34.1% (inactive).
As to `CCOC(=O)C1(Cc2ccccc2C)CCCN(C(=O)CN2C(=O)CSC2=O)C1` (configuration not stated), the inhibition (at 10 µM unless noted) is 20% (inactive).
On the same count and under the same terms, for `O=C(NC(=S)N1CCCCC1c1cccnc1)c1ccccc1` (configuration not stated) the value was -18% (inactive).
Take `COc1ccc2cc(C(=O)O)n(CC(=O)c3ccccc3)c2c1`: the inhibition (at 10 µM unless noted) is 14% (inactive).
Regarding `CCCn1c(=N)n(CC(=O)c2ccc(Cl)c(Cl)c2)c2ccccc21`, the inhibition (at 10 µM unless noted) was 23.1% (inactive).
As to `CCn1c(=N)n(CC(=O)c2cccc(OC)c2)c2ccccc21`, where the note is “at 10 µM unless noted”, the inhibition was 31.5% (active).
As for `Cc1cccc(NC(=O)C2CCN(C(=O)NC3CCCCC3)CC2)c1`, the inhibition (at 10 µM unless noted) is 3.7% (inactive).
On the same count and under the same terms, for `Cc1ccccc1NC(=O)C1CCN(C(=O)NC2CCCCC2)CC1` the value was 40.8% (active); for `O=C(Nc1cccc2c1CCCC2)C1CCN(C(=O)NC2CCCCC2)CC1`, -14.2% (inactive).
Consider `O=S(=O)(Oc1ccccc1C(=S)N1CCOCC1)c1ccc(Cl)cc1`, for which the inhibition (at 10 µM unless noted) is 1.2% (inactive).
On to `Cc1ccc(OCc2cc(C(=O)N(C)CCn3ccnc3C)no2)cc1C`, for which, for the setting “at 10 µM unless noted”, the inhibition is 5.1% (inactive).
In the case of `COc1cc(N2C(=O)CSC2=S)cc(OC)c1OC`, the inhibition (at 10 µM) was 52.7% (active) and the inhibition (triplicate retest, at 20 µM) was 57.6%.
Turning to `COc1ccc(N2C(=O)CNC2=S)cc1`, the inhibition (at 10 µM unless noted) was -21.9% (inactive).
For `COc1ccc(CCN=C2SCC(=O)N2C)cc1OC`, under “at 10 µM unless noted”, the inhibition is 2.2% (inactive).
As for `O=C1CSC(=S)N1c1ccc(O)cc1`, the inhibition (at 10 µM) was 76.7% (active) and the inhibition (triplicate retest, at 20 µM) is 95.9%.
In the case of `Cc1cc(=O)cc(C)n1-c1ccc(Cl)c(Cl)c1`, the inhibition (at 10 µM unless noted) is -5.9% (inactive).
As for `CCOc1cccc(/C=N/N2C(=O)CSC2=S)c1O`, the inhibition (at 10 µM unless noted) is -14.2% (inactive).
As for `O=C1CSC(=S)N1c1ccc(Cl)c(Cl)c1`, where the note is “at 10 µM unless noted”, the inhibition was 44.2% (active).
Turning to `CC(C)N1C(=S)SC(C)(C)C1n1oc(=O)n(-c2ccc(Cl)c(Cl)c2)c1=O` (configuration not stated), the inhibition (at 10 µM unless noted) was 0.9% (inactive).
Still for that read-out and setting: under `COc1cccc(C2SCC(=O)N2c2cccc(C)c2)c1OC` (configuration not stated) stands 9.2% (inactive).
Still for that read-out and setting: under `Cc1cccc(Nc2nc(-c3ccccc3)cs2)n1` stands 19.1% (inactive).
Take `CCOc1ccccc1NC(=S)N1CCN(c2cccc(C)c2C)CC1`: the inhibition (at 10 µM unless noted) is 4.9% (inactive).
Consider `CC(C)c1ccc2oc(=O)cc(CN3CCN(Cc4ccccc4)CC3)c2c1`, for which the inhibition (at 10 µM unless noted) is 8.7% (inactive).
As for `Cc1cc(Cl)nc(NC(=O)Nc2cccc(Cl)c2)n1`, the inhibition (at 10 µM unless noted) was 22.5% (inactive).
For the compound `O=c1c(-c2cccc(Cl)c2)c[nH]n1-c1ccccc1`, the inhibition (at 10 µM unless noted) was 17% (inactive).
For `CCCn1c(C(C)Nc2nc(-c3ccc(C)cc3)cs2)nc2cc(Cl)c(N3CCCCC3)cc21` (configuration not stated), the inhibition (at 10 µM unless noted) was 14.5% (inactive).
As to `Cn1c(CC(=O)Nc2ccccc2)nnc1SCC(=O)c1ccccc1`, under “at 10 µM unless noted”, the inhibition is 9.9% (inactive).
Turning to `Cn1c(CSCC(=O)Nc2ccccc2)nnc1SCc1ccccc1`, the inhibition (at 10 µM unless noted) is 38.6% (active).
With `O=C(CSCc1ccccc1)Nc1ccccc1`, the inhibition (at 10 µM unless noted) was 8.9% (inactive).
`CCOC(=O)Nc1ccc2c(c1)N(C(=O)CCCl)c1ccccc1[S@]2=O`: the inhibition (at 10 µM unless noted) was 8.9% (inactive).
`O=C(CCCN1C(=O)/C(=C/c2cccs2)SC1=S)Nc1ccc(O)cc1`: the inhibition (at 10 µM unless noted) was 5% (inactive).
The same measure, in the same setting: under `Cc1cccc(C)c1NC(=O)C(c1ccccc1)N1CC(=O)Nc2ccccc21` (configuration not stated) stands 19.2% (inactive).
With `Cc1cccc(C)c1NC(=O)N1CC(C)OC(C)C1` (configuration not stated), the inhibition (at 10 µM unless noted) was 5.2% (inactive).
Consider `Cc1cccc(C)c1NC(=O)C(Cl)C(=O)c1ccccc1` (configuration not stated), for which the inhibition is 50.4% (active) (at 10 µM) and 80.1% (triplicate retest, at 20 µM).
`CCc1ccc(NC(=O)COC(=O)c2cccs2)cc1`: the inhibition (at 10 µM unless noted) was 8.1% (inactive).
Regarding `Cn1c(CCN2CCCCCC2)nc2cc(NC(=O)Nc3ccccc3)ccc21`, the inhibition (at 10 µM unless noted) is 19.6% (inactive).
Consider `Cc1nc2cc(NCc3cccs3)ccc2n1C`, for which, for the setting “at 10 µM unless noted”, the inhibition was 1.9% (inactive).
For the compound `Cc1nc2cc(NC(=O)NC3CC3)ccc2n1C`, under “at 10 µM unless noted”, the inhibition is 29.1% (active).
As to `CCCOC1CCCN(C(=O)c2cc(COc3cncc(Cl)c3)on2)C1` (configuration not stated), the inhibition (at 10 µM unless noted) is -85.7% (inactive).
On to `Cc1ccc(C)c(N2CCN(C(=O)CCCCCn3c(=S)[nH]c4ccc(N5CCOCC5)cc4c3=O)CC2)c1`, for which the inhibition (at 10 µM unless noted) is -12.8% (inactive).
Regarding `CCOc1ccc(NC(=O)CCCCCN2C(=O)[C@@H]3Cc4ccccc4CN3C2=O)cc1`, the inhibition (at 10 µM unless noted) was 12.6% (inactive).
As to `Cc1ccc(Cn2c(C)c3cnn(CC(=O)NCc4ccccn4)c(=O)c3c2C)cc1`, the inhibition (at 10 µM unless noted) was -2.5% (inactive).
Regarding `CNC(=O)/C(C#N)=C/c1c(F)cccc1Cl`, the inhibition (at 10 µM unless noted) is 46.8% (active).
In the case of `N#C/C(=C\c1ccccc1C(F)(F)F)C(=O)Nc1ccccc1F`, the inhibition (at 10 µM unless noted) is 40.5% (inactive).
In the case of `Cc1[nH]c2ccccc2c1/C=C(/C#N)C(=O)NC(C)C`, the inhibition (at 10 µM unless noted) is 0.1% (inactive).
On the same count and under the same terms, for `O=C(Nc1cccc2cccnc12)c1cccc(N2C(=O)CCC2=O)c1` the value was 15.2% (inactive).
In the case of `O=C(Nc1cccc2cccnc12)c1cccc(Cl)c1`, the inhibition (at 10 µM unless noted) is 0.8% (inactive).
Same read-out and setting: under `N#Cc1ccc(C(=O)Nc2cccc3cccnc23)c(F)c1` stands 40% (active).
For `O=Cc1c(Nc2ccccc2Cl)nc2ccccn2c1=O`, the inhibition (at 10 µM unless noted) was 13.8% (inactive).
For the compound `Cc1ccc(CCn2c3c(c4ccccc42)CN(C)CC3)cn1`, the inhibition (at 10 µM unless noted) is 39.6% (active).
As to `COc1cc(Br)c(-c2sc(Nc3ccccc3)n[n+]2-c2ccccc2)cc1OC`, the inhibition (at 10 µM unless noted) is -1.9% (inactive).
As for `Cc1ccccc1Nc1nc(-c2cccnc2)cs1`, the inhibition (at 10 µM unless noted) was 16.4% (inactive).
Take `COc1nnc(-c2ccc(C)c(S(=O)(=O)N(C)C)c2)c2ccccc12`: the inhibition (at 10 µM unless noted) was 17.5% (inactive).
In the case of `CCc1ccc(Nc2nnc(SCC(=O)c3ccc4c(c3)NC(=O)CO4)s2)cc1`, the inhibition (at 10 µM unless noted) was 39.5% (active).
Still for that read-out and setting: for `CCCc1nc2ccccc2c(C(=O)OCC(=O)c2ccc3c(c2)NC(=O)CO3)c1CC` the value was -1.4% (inactive).
On to `Cc1ccc(Nc2nnc(SCC(=O)c3cc4ccccc4o3)s2)cc1C`, for which, under “at 10 µM unless noted”, the inhibition was 5% (inactive).
Consider `COc1ccc(C(=O)/C=C/c2cccnc2)c(OC)c1`, for which the inhibition (at 10 µM unless noted) was -90.5% (inactive).
As for `COc1ccc(O)c(/C=N/N=C/c2cccc([N+](=O)[O-])c2)c1`, the inhibition (at 10 µM unless noted) was 14.9% (inactive).
With `Cc1ccc(O)c(CNc2nc3ccccc3[nH]2)c1`, where the note is “at 10 µM unless noted”, the inhibition was 10.8% (inactive).
Still for that read-out and setting: under `COCC1CCN(C(=O)C2CCC(=O)N(Cc3cccc(C(F)(F)F)c3)C2)CC1` (configuration not stated) stands 2.8% (inactive).

Source of the values: PubChem BioAssay AID2071 (Sanford-Burnham Center for Chemical Genomics, 2009).
